In PubChem BioAssay (Tox21):
Results filed as inconclusive are left out. Calls of active or inactive are those of the source. Unless noted, calls come from the whole dose curve; as a rule, active = well fitted curve in the direction sought with a large enough effect in the repeat runs; inconclusive = weak or mixed curves; inactive = no such curve, though single readings can be large; an effect the other way counts as inactive or inconclusive.

Experiments:
[1] = A CellTox Green Cytotoxicity Assay to monitor cytotoxicity in HEK293 cells - 32 hour (AID 1224881); note: nearly all actives have a fitted effect of over 40% in size
Method in brief: (§1)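 Nonlytic real-time cytotoxicity: HEK293 + CellTox Green reagent plated, 5 h preincubation, pintool compound addition (23 nL in DMSO), 37 C for 40 h, fluorescence measured at successive time points.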

[2] = A CellTox Green Cytotoxicity Assay to monitor cytotoxicity in HepG2 cells - 0 hour (AID 1224882); note: nearly all actives have a fitted effect of over 35% in size
Method in brief: (§2)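 Read-out is fluorescence of a cyanine dye excluded from live cells that stains DNA of dead HepG2 cells, with signal proportional to cytotoxicity. Plates were read at 0, 8, 16, 24, 32 and 40 h after compound addition.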

[3] = A CellTox Green Cytotoxicity Assay to monitor cytotoxicity in HepG2 cells - 32 hour (AID 1224883); note: nearly all actives have a fitted effect of over 50% in size
Method in brief: as §2

[4] = A CellTox Green Cytotoxicity Assay to monitor cytotoxicity in HEK293 cells - 8 hour (AID 1224884); note: nearly all actives have a fitted effect of over 35% in size
Method in brief: as §1

[5] = qHTS RealTime-Glo MT Cell Viability Assay in HepG2 cells - 16 hour (AID 1224885); note: nearly all actives have a fitted effect of over 50% in size
Method in brief: (§3)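 Real-time, nonlytic viability: 600 HepG2 cells/well mixed with NanoLuc enzyme plus prosubstrate; 5 h settle, compound (DMSO) added by pintool; luminescence monitored over 40 h at 37 C.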

[6] = qHTS RealTime-Glo MT Cell Viability Assay in HEK293 cells - 24 hour (AID 1224886); note: top concentration of the series differs between compounds; nearly all actives have a fitted effect of over 50% in size
Method in brief: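 Cells + reagent dispensed (600 cells/well, HEK293) → 5 h at 37 C/5% CO2 → 23 nL compound in DMSO pinned → 40 h at 37 C → luminescence read at 0, 8, 16, 24, 32, 40 h.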

[7] = qHTS RealTime-Glo MT Cell Viability Assay in HEK293 cells - 8 hour (AID 1224887); note: top concentration of the series differs between compounds; nearly all actives have a fitted effect of over 50% in size
Method in brief: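 Cells were seeded together with NanoLuc luciferase and a prosubstrate that viable cells reduce to a luciferase substrate. After a 5 h incubation at 37 C/5% CO2, compounds were added and luminescence was measured repeatedly during 40 h of treatment.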

[8] = A CellTox Green Cytotoxicity Assay to monitor cytotoxicity in HEK293 cells - 16 hour (AID 1224888); note: nearly all actives have a fitted effect of over 35% in size
Method in brief: as §1

[9] = qHTS RealTime-Glo MT Cell Viability Assay in HepG2 cells - 0 hour (AID 1224889); note: nearly all actives have a fitted effect of over 50% in size
Method in brief: as §3

[10] = A CellTox Green Cytotoxicity Assay to monitor cytotoxicity in HepG2 cells - 8 hour (AID 1224890); note: nearly all actives have a fitted effect of over 45% in size
Method in brief: as §2

[11] = qHTS assay to identify small molecule antagonists of the estrogen receptor alpha (ER-alpha) signaling pathway using the BG1 cell line in the presence of 0.1 nM 17-beta-estradiol - cell viability counter screen (AID 1259241); note: nearly all actives have a fitted effect of over 40% in size
Method in brief: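 Following 5 days in phenol red-free medium with charcoal-stripped serum, VM7Luc4E2 cells received test compounds alongside 0.1 nM 17beta-estradiol (final) at 37C for 22 hr. Live cells were then quantified via protease-substrate fluorescence.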

[12] = qHTS assay to identify small molecule antagonists of the androgen receptor (AR) signaling pathway using the MDA cell line in the presence of 0.5 nM R1881 - cell viability counter screen (AID 1259242); note: nearly all actives have a fitted effect of over 45% in size
Method in brief: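 Counter screen for cytotoxicity run in the same wells as the AR antagonist reporter screen: MDA-kb2 cells were treated 16 hr with test compounds and 0.5 nM R1881, then live-cell protease activity was measured by fluorescence.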

[13] = biological target: Estrogen receptor (Homo sapiens) (UniProt P03372); assay: qHTS assay to identify small molecule antagonists of the estrogen receptor alpha (ER-alpha) signaling pathway using the BG1 cell line in the presence of 0.1 nM 17-beta-estradiol (AID 1259244); note: nearly all actives have a fitted effect of over 50% in size
Estrogen receptor (Homo sapiens), sequence (P03372 whole entry, looked up): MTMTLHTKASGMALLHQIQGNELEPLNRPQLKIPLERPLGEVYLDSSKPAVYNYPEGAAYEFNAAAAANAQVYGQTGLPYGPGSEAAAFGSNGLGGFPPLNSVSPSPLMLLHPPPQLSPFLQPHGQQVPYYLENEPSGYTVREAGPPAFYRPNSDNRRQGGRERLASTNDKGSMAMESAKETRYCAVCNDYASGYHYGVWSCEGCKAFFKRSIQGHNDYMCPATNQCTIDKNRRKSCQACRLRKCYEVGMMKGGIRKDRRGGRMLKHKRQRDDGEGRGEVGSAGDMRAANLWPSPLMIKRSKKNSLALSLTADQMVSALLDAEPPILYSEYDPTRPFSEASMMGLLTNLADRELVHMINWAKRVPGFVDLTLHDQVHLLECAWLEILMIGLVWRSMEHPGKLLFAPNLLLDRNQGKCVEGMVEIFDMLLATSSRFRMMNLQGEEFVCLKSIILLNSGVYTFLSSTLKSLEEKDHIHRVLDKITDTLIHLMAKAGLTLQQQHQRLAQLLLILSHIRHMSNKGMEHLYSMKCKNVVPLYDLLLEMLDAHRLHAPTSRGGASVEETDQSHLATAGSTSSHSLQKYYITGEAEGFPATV
Method in brief: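 Cells: VM7Luc4E2, endogenous ER-alpha, 4x ERE-luc stable. Pre-culture 5 d, phenol red-free, charcoal-stripped FBS. Plated 24 h, compound + E2 0.1 nM final, 22 h 37C/5% CO2. Readout ONE-Glo luminescence.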

[14] = qHTS assay to identify small molecule HDAC inhibitors (AID 1259364); note: top concentration of the series differs between compounds; nearly all actives have a fitted effect of over 45% in size
Method in brief: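 Luminescence from a cell-permeant luminogenic class I/II HDAC substrate reports endogenous deacetylase activity in intact HCT-116 cells treated with compounds for 2 h.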

[15] = qHTS assay to identify small molecule HDAC inhibitors - cell viability counter screen (AID 1259365)
Method in brief: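 HCT-116 wild-type, overnight attachment; 2hr drug exposure, 37C; CellTiter-Glo luminescent ATP readout after 30min RT.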

[16] = qHTS assay to identify small molecule agonists of the sonic hedgehog signaling (Shh) pathway - cell viability counter screen (AID 1259366); note: nearly all actives have a fitted effect of over 50% in size
Method in brief: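 Compounds in DMSO were pin-transferred onto 3T3 Gli1-Luc cells that had settled 4hr; plates then stood 24hr at 37C and 5% CO2. One hour before the end, CellTiter-Fluor was added and fluorescence recorded.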

[17] = qHTS assay to identify small molecule antagonists of the sonic hedgehog signaling (Shh) pathway - cell viability counter screen (AID 1259367); note: nearly all actives have a fitted effect of over 55% in size
Method in brief: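 Seed 3T3 Gli1-Luc cells at 2,000 per well; incubate 4 hr; add compound in DMSO, then conditioned medium; incubate at 37C with 5% CO2; add CellTiter-Fluor after 23 hr; read fluorescence 1 hr later.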

[18] = qHTS assay to identify small molecule agonists of the sonic hedgehog signaling (Shh) pathway (AID 1259368; calls by dose curve;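 note: NIH/3T3-derived 3T3Gli1-Luc cells carrying a stable Gli1-driven firefly luciferase reporter; series mostly up to about 92 µM; nearly all actives have a fitted effect of over 15% in size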)
Method in brief: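 3T3Gli1-Luc (NIH/3T3 clone, stable Gli1-Luc); 4 hr pre-incubation, then cpd in DMSO 24 hr, 37 C/5% CO2; luciferase reagent 30 min RT; luminescence.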

[19] = qHTS assay to identify small molecule phospholipidosis (PLD) inducers (AID 1259344; active = well fitted curve in the direction sought with a large enough effect; an effect the other way counts as inactive or inconclusive)
Method in brief: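 Quantitative HTS in HepG2: compound plus LipidTOX Red dye for 24 h, paraformaldehyde fixation with Hoechst 33342, widefield high-content imaging; amiodarone as positive and DMSO as negative control.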

[20] = biological target: Androgen receptor (Homo sapiens) (UniProt P10275); assay: qHTS assay to identify small molecule antagonists of the androgen receptor (AR) signaling pathway using the MDA cell line in the presence of 0.5 nM R1881 (AID 1259243); note: nearly all actives have a fitted effect of over 50% in size
Androgen receptor (Homo sapiens), sequence (P10275 whole entry, looked up): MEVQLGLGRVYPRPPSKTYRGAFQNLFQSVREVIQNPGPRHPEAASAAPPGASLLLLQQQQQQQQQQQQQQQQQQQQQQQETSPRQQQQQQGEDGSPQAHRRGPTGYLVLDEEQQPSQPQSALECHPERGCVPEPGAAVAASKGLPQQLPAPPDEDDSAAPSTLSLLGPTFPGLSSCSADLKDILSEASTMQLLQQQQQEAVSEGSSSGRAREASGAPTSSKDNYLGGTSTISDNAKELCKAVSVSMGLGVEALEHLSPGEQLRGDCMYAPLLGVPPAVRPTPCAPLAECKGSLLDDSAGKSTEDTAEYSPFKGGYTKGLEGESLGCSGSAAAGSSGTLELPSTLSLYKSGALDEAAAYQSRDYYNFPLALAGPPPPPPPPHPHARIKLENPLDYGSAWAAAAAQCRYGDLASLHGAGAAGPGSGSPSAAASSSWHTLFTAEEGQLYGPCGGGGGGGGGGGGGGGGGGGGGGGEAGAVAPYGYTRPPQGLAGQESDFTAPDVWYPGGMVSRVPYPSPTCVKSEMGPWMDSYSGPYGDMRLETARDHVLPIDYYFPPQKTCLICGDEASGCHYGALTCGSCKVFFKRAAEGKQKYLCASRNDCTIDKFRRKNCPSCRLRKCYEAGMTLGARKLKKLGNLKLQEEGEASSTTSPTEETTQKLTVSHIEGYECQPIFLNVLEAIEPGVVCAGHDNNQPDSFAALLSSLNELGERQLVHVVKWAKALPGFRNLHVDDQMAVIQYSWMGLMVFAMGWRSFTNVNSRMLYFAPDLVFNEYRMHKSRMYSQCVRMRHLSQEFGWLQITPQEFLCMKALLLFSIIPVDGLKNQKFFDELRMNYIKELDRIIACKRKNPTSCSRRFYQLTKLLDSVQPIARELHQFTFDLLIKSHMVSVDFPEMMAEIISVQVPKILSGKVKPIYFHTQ
Method in brief: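 Luciferase luminescence is the read-out: compounds are tested for suppressing 0.5 nM R1881-driven MMTV reporter activity in MDA-kb2 cells after 16 hr at 37C.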

Measured: Potency

CN/C(=N\[N+](=O)[O-])NCc1cnc(Cl)s1
inactive: [1] | [2] | [3] | [4] | [5] | [6] | [7] | [8] | [9] | [10] | [11] | [12] | [13] | [14] | [15] | [16] | [17] | [18]

CC(Cc1ccc2c(c1)OCO2)NO (stereo not given)
inactive: [1] | [2] | [3] | [4] | [5] | [6] | [7] | [8] | [9] | [10] | [11] | [12] | [13] | [19] | [14] | [15] | [16] | [17] | [18]

COC(=O)/C=C(\C)OP(=O)(OC)OC
inactive: [1] | [2] | [3] | [4] | [5] | [6] | [7] | [8] | [9] | [10] | [11] | [12] | [13] | [14] | [15] | [16] | [17] | [18]

BrCCCBr
inactive: [1] | [2] | [3] | [4] | [5] | [6] | [7] | [8] | [9] | [10] | [11] | [12] | [20] | [14] | [16] | [17] | [18]

CCCCc1ccccc1
inactive: [1] | [2] | [3] | [4] | [5] | [6] | [7] | [8] | [9] | [10] | [11] | [12] | [13] | [15] | [16] | [17] | [18]

CNC(=O)Oc1cc(C)cc(C(C)C)c1
inactive: [1] | [2] | [3] | [4] | [5] | [6] | [7] | [8] | [9] | [10] | [11] | [12] | [13] | [14] | [15] | [16] | [17] | [18]

CCN(CC)C(=O)N[C@@H]1C=C2c3cccc4[nH]cc(c34)C[C@@H]2N(C)C1
inactive: [1] | [2] | [3] | [4] | [5] | [6] | [7] | [8] | [9] | [10] | [11] | [12] | [13] | [19] | [14] | [15] | [16] | [18]
